# Laboratory results as given in PubChem BioAssay AID493168 (National Center for Advancing Translational Sciences (NCATS), 2011).
# Results filed as inconclusive are left out. A call without a number means that no potency is given here. Calls of active or inactive are those of the source. The call rests on the fitted dose curve; in most records, active means well fitted inhibition curve with a large enough effect; inconclusive means small, poorly fitted or top-dose-only effect, or effect the other way; inactive means flat fitted curve, though single readings scatter.
# Biological target: Ubiquitin carboxyl-terminal hydrolase 2 (Homo sapiens) (UniProt O75604)
# Sequence (O75604 whole entry, looked up): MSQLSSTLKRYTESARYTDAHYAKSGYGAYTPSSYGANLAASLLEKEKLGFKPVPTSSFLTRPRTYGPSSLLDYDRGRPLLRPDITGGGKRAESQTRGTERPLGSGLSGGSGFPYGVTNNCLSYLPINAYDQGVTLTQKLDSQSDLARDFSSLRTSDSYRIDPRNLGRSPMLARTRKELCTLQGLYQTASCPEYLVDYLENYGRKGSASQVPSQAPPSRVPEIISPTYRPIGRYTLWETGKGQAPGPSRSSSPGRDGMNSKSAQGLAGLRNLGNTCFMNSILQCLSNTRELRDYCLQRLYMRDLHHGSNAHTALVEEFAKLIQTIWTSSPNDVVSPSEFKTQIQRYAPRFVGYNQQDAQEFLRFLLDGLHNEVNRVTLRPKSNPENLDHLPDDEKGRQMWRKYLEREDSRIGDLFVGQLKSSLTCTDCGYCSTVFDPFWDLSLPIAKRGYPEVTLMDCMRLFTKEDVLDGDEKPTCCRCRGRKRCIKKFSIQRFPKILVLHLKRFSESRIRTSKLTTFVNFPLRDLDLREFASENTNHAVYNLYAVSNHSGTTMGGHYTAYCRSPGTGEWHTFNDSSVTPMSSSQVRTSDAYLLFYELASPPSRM
# Test: Confirmation Assay for Inhibitors of Ubiquitin-specific Protease USP2a Using CHOP2 as the Reporter; further: nearly all actives have a fitted effect of over 55% in size
# Conditions: USP2 core, Ub-CHOP2 coupled reporter fluorescence; series mostly up to 38.3 µM
# Summary of the method: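 USP2 core (10 nM final) was preincubated with compound for 30 min at RT in Tris-HCl pH 8.0, CaCl2, beta-mercaptoethanol, CHAPS. Ub-CHOP2 and reporter substrate (25 nM final each) were added, and fluorescence (Ex 485/Em 531 nm) was read after 60 min.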
# Potency means the concentration at half of the fitted maximal effect.
row,SMILES,Potency
1,C=C(C)COc1ccc(-c2[nH]ncc2Oc2ccccc2OCC)c(O)c1,inactive
2,CCC(C)c1ccc(O)c(N)c1 (stereo not given),inactive
3,CCCn1c(C)cc(C)c(C#N)c1=O,inactive
4,Cc1ccc(NC(=O)CSc2nnc(COc3ccc(C#N)cc3)n2-c2ccccc2)cc1C,inactive
5,COC1=CCC2([N+](=O)[O-])CN(CCO)CC1([N+](=O)[O-])C2 (stereo not given),inactive
6,Cc1ccc(C(=O)CSc2nnc(CNc3nc(-c4ccccc4)cs3)n2C)cc1,inactive
7,O=C(CN1C(=O)/C(=C2\SC(=S)N(CCS(=O)(=O)O)C2=O)c2ccccc21)Nc1cccc(Br)c1,5.21 µM (active)
8,CN(C)c1ccc(-c2ccccc2)nn1,inactive
9,CCOc1cc(N2CCOCC2)c(OCC)cc1NC(=O)Cc1cn2ccsc2n1,inactive
10,Cc1ccc(S(=O)(=O)Nc2ccc(N3CCOCC3)cc2)cc1,inactive
11,COc1ccccc1N1C(=O)CC(N2CCc3ccccc32)C1=O (stereo not given),inactive
12,CCCOC(=O)CCCCC1SCC(NC(=O)OC)C1NC(=O)OC (stereo not given),inactive
13,C[C@H](CO)N1C[C@H](C)[C@@H](CN(C)S(=O)(=O)c2cccs2)Oc2c(NC(=O)Nc3ccc4c(c3)OCO4)cccc2C1=O,inactive
14,COc1ccc(-c2csc(N3CCN(C(=O)c4ccco4)CC3)n2)cc1,inactive
15,CCn1nnnc1SCC(=O)Nc1cccc(C)n1,inactive
16,Cc1ccccc1OCc1nc2ccccc2c(=O)n1N,inactive
17,CC(=O)Nc1ccc(NC(=O)[C@@H](NC(=O)c2cccc(C)c2)C(C)C)cc1,inactive
18,C/C(CC(=O)N1CCCC1)=N\NC(=O)c1cc2ccccc2cc1O,inactive
19,O=C(CCc1nc(-c2ccccc2F)no1)NC1CCCCCC1,inactive
20,Cn1c2ccccc2c2nnc(SC3CCOC3=O)nc21 (stereo not given),inactive

row,SMILES,Potency
1,Cc1ccc(C)n1NC(=O)c1ccccc1O,inactive
2,CCO[C@H]1OC(C(=O)N2CCCCCCC2)=C[C@@H](c2ccc(C(F)(F)F)cc2)[C@@H]1CCCO,inactive
3,CN(C)S(=O)(=O)c1ccc(C(=O)NCCN=C2NS(=O)(=O)c3ccccc32)cc1,inactive
4,Cc1ccc(S(=O)(=O)Cc2ccc(C(=O)N3CCN(c4ccccn4)CC3)o2)cc1,inactive
5,CC(C)(C)C1C=C(Sc2ccccc2)C(=O)O1 (stereo not given),inactive
6,CN(c1cccc(NC(=O)Nc2cccc(Cl)c2)c1)S(C)(=O)=O,inactive
7,Cc1ccc(-c2c(C)n([O-])c3c([n+]2=O)CCC3)o1,inactive
8,CCC1SC2=NC(C)=C(C(=O)OCCOC)C(c3ccc(C(=O)OC)cc3)N2C1=O (stereo not given),inactive
9,Cc1ccc(S(=O)(=O)Nc2cc(C)c(O)c(S(=O)(=O)c3ccc(C)cc3)c2)cc1,inactive
10,COc1cccc(N2CCN(C(=O)CN(C)S(=O)(=O)c3ccc4c(c3)CCC(=O)N4)CC2)c1,inactive
11,O=C1/C(=C/C=C/c2ccco2)SC(=S)N1c1ccc(O)cc1,5.21 µM (active)
12,N#Cc1c(Nc2ccc(Cl)cc2)s[nH]c1=O,inactive
13,CCn1c(COc2ccccc2)nnc1SCC(=O)CC(=O)Nc1ccccc1OC,inactive
14,COc1ccccc1C1NC(c2ccccc2OC)C(C)C(=O)C1C (stereo not given),inactive
15,CCc1cc2c(=O)c(-c3nc4ccccc4n3C)coc2c(CN2CCCCC2C)c1O (stereo not given),inactive
16,C#CCOCCOCCOCCNc1nc(N2CCN(C(=O)CCCCCCCCCCNC(=O)[C@H](CO)n3cc(CCCSC)nn3)CC2)nc(N2CCN(C(=O)CCCCCCCCCCNC(=O)[C@H](CCCN=C(N)N)n3cc(C[C@@H](C)CC)nn3)CC2)n1,18.5 µM (active)
17,CS(=O)(=O)c1ccc(C(=O)Nc2nc(-c3ccco3)c(-c3ccco3)s2)cc1,inactive
18,CCN(CC)CCNc1nc(-c2ccccc2)c2c(c1C#N)CC(C)(C)OC2,inactive
19,Cc1ccc(S(=O)(=O)N2[C@@H](c3ccc(C(C)(C)C)cc3)C(C(=O)O)=CC[C@H]2c2ccc(C(C)C)cc2)cc1,9.27 µM (active)
20,CCC(=O)c1ccc(OCC(=O)NC2CCN(Cc3ccccc3)CC2)cc1,inactive
